Assay outcomes (PubChem)
Shown are actives, neighbours in structure and some others; about 11% of the full set was active somewhere.
AmpC inh no detg: qHTS Inhibitors of AmpC Beta-Lactamase (assay without detergent); Potency, µM (highest dose often 57.1 µM), without a hit: at the highest dose activity change, negative = inhibition, actives largely listed as inhibitors; P00811; actives 0.52% (n = 330,000); AID 485341, 2010; AmpC nitrocefin hydrolysis, absorbance 480 nm, 0.0001% Triton;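 also: plate controls were no compound for no effect and no enzyme for full effect; nearly all actives have a fitted effect of over 20% in size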
Target sequence (P00811 whole entry, looked up): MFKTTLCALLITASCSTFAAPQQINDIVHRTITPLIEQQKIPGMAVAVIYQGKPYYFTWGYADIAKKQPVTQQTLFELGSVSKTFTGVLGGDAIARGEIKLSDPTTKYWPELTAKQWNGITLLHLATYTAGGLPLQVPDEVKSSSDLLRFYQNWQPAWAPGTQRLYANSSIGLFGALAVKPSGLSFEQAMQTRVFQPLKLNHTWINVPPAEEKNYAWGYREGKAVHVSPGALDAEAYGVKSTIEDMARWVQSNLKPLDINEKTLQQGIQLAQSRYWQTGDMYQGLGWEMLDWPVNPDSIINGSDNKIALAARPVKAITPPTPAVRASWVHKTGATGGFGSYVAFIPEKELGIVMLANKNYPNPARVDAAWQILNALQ
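20 mM phosphate pH 7.0 + 0.01% (detergent screen) or 0.0001% Triton X-100; 5.3 nM AmpC reagent; cpd preinc 15 min RT; nitrocefin (800 uM stock) to start; A480 q20 s × 4 min; Activity was normalised to no-enzyme and no-compound control wells.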
AmpC inh detg: qHTS Inhibitors of AmpC Beta-Lactamase (assay with detergent); P00811; AmpC hydrolysis of nitrocefin, absorbance 480 nm, 0.01% Triton; Potency, µM (series often up to 114 µM), without a hit: top-dose activity change, negative = inhibition, actives largely listed as inhibitors; actives 0.041% (n = 370,000);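 also: 0% = no-compound wells and -100% = no-enzyme wells; nearly all actives have a fitted effect of over 25% in size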
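AmpC (5.3 nM in the dispensed reagent) in 20 mM phosphate pH 7.0 with 0.01% (detergent screen) or 0.0001% Triton X-100 was preincubated with compounds for 15 min at room temperature. Nitrocefin was then added from an 800 uM solution, and hydrolysis was followed at 480 nm.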
Pf growth 96h: Primary qHTS for delayed death inhibitors of the malarial parasite plastid, 96 hour incubation. P. falciparum luciferase reporter growth, 96 h. Potency, µM (titrated, usually from 28.7 µM), for inactives: at the top dose activity change, negative = inhibition, most hits filed as inhibitors. actives 6.9% (n = 320,000). AID 504834, 2011
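P. falciparum expressing integrated firefly luciferase grown in erythrocytes (2% hematocrit, 0.05% parasitemia final) with compounds for 96 hours at 37 C, 5% CO2. Growth inhibition read as loss of luminescence after adding luciferase detection reagent.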
HCV inhibitor: qHTS Assay for Inhibitors of Hepatitis C Virus (HCV) | Huh7.5.1 HCVcc-Cre infection, luciferase reporter, 44 h | actives 3.4% (n = 340,000) | Potency, µM (series often up to 41.8 µM), without a hit: at the top dose activity change, negative = inhibition, hits mostly inhibitors | AID 651820, 2012
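Cells seeded at 1,000/well and cultured 4 h, then compounds added followed by HCVcc-Cre virus (~0.5 moi). After 44 h further culture, luciferase substrate was added, plates held 15 min at room temperature, and luminescence read for 15 sec.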
Pf growth 48h: Primary qHTS for delayed death inhibitors of the malarial parasite plastid, 48 hour incubation | P. falciparum luciferase growth in erythrocytes, 48 h | Potency, µM (titrated, usually from 28.7 µM), for the others: at the highest dose activity change, negative = inhibition, most hits filed as inhibitors | actives 5.9% (n = 310,000)
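Compounds are pin-transferred into medium, infected erythrocytes (2% hematocrit, 0.1% parasitemia final) are added, and plates sit one parasite generation at 37 C in 5% CO2. Detection reagent is then added and luminescence measured.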
AMA1-RON2 inh: qHTS for Inhibitors of AMA1-RON; Towards Development of Antimalarial Drug Lead: Primary Screen; Plasmodium falciparum AMA1 (3D7) - RON2 peptide interaction; AlphaScreen AMA1-biotinylated RON2 peptide binding; Potency, µM (series often up to 58.2 µM), without a hit: top-dose activity change, negative = inhibition, actives largely listed as inhibitors; actives 0.2% (n = 360,000); AID 720542, 2013;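 also: 0% = vehicle wells and -100% = peptide control; nearly all actives have a fitted effect of over 45% in size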
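AMA1 (3D7) with his tag at 25 nM final met compounds first, then biotinylated RON2 peptide at 25 nM; detection used donor plus acceptor beads, 10 µg/mL apiece, read by AlphaScreen after 30 min at room temperature.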
Starred values were filed as active, the others as inactive; ? = inconclusive; . = not tested or not shown; [ ] = remark or other dose. Calls follow the shape of the dose curve; as a rule, active = well fitted curve in the direction sought with a large enough effect; inconclusive = small, poorly fitted or top-dose-only effect, or another doubt; inactive = no such curve, though single readings can be large; an effect the other way counts as inactive or inconclusive. Unless noted, % is scaled to controls: 0 for no effect and ±100 for the full control effect; potency is read from the fitted curve at half-maximal effect.

SMILES	AmpC inh no detg	AmpC inh detg	Pf growth 96h	HCV inhibitor	Pf growth 48h	AMA1-RON2 inh
CN(C(=O)c1ccccc1C(=O)OCC(=O)c1ccc(F)cc1)c1ccccc1	51%	-7%	?	-1%	8.3µM*	-9%
CCC(=O)N1CCc2cc(S(=O)(=O)N3CCN(c4cc(C)ccc4C)CC3)ccc21	-9%	?	10µM*	12%	-12%	20%
CCc1ccc(NC(=O)CCNS(=O)(=O)c2ccc3c(c2)CCCC(=O)N3)cc1	.	19%	.	.	.	.
Cc1ccsc1CCN1C(=O)N(c2ccccc2)C(=O)C1CC(=O)Nc1ccc(Cl)cc1 (centres undefined)	.	-1%	.	.	.	.
Cc1ccc(-c2cc(C(F)F)nc(NCC3CCCO3)n2)cc1 (centres undefined)	25%	-8%	21%	4µM*	-4%	32%
CCCOc1ccccc1OCC(=O)Nc1ccc(S(=O)(=O)N2CCCC2)cc1	-19%	1%	?	10µM*	-16%	-11%
O=C(COC(=O)c1ccc(S(=O)(=O)N2CCCCC2)cc1)NC1CCCCC1	.	.	.	.	.	-4%
Cc1ccc(CNC(=O)C2CCN(c3nc4ccc(C)cc4[nH]3)CC2)cc1	.	16%	.	.	.	.
CCCCn1cnc2c(c(-c3ccccc3)c(-c3ccccc3)n2Cc2ccco2)c1=N	88%	-1%	2.3µM*	-23%	4.1µM*	6%
Cc1cc(C)n(-c2ccc(C(=O)N3CCN(S(=O)(=O)c4ccc(Cl)cc4)CC3)cc2)n1	141%	?	2.6µM*	1%	10µM*	2%
COC(=O)CNC(=O)c1cc(-c2ccncc2)nc2ccc(C)cc12	22%	4%	-28%	6%	11%	-18%
C#CCn1cnc2c(cnn2-c2ccc(F)cc2)c1=O	.	5%	.	.	.	.
COC(=O)NCCOC(=O)N(O)c1ccc(Br)cc1	-2%	2%	?	3%	9.3µM*	0%
CC(C)Oc1ccc(C(=O)Nc2ncn[nH]2)cc1	-7%	-9%	10µM*	0%	52%	81%
O=C(CCn1c(=O)c2cccn2c2cccnc21)N1CCN(c2ccc(F)cc2)CC1	.	11%	.	.	.	.
CCC(=O)NC(c1cccs1)c1cc(Br)c2cccnc2c1O (centres undefined)	-29%	9%	2.9µM*	.	0.93µM*	.
CC(NC(=O)c1ccc([N+](=O)[O-])o1)C1CC2CCC1C2 (centres undefined)	-9%	.	.	11µM*	.	-1%
CN1CCN(c2ccccc2NC(=O)c2c(F)cccc2F)CC1	-9%	?	3.7µM*	-19%	?	1%
Cc1oc2ncn(CC(C)C)c(=O)c2c1C(=O)N(Cc1ccccc1)C(C)C	.	-7%	.	.	.	.
CN(C)/N=C/c1c(O)ccc2ccccc12	-20%	0%	41%	10µM*	.	-20%
Cc1noc(C)c1COC(=O)c1ccccc1Oc1ccccc1	-6%	0%	13µM*	-18%	-5%	19%
CCNS(=O)(=O)c1ccc(NC(=O)c2ccccc2OCC)cc1	-29%	?	.	5.6µM*	-5%	1%
CCc1ccc(OCC(=O)N(Cc2ccc(C(C)C)cc2)C2CCS(=O)(=O)C2)cc1 (centres undefined)	.	-9%	.	.	.	.
COc1cccc(/C=C/C(=O)Nc2ccc3nc4n(c(=O)c3c2)CCCC4)c1OC	188%	-6%	?	?	2.1µM*	53%
COc1ccccc1CCNC(=O)C(=O)Nc1cc2c3c(c1)C(C)C(=O)N3CCC2 (centres undefined)	56%	-7%	?	-28%	13µM*	-5%
SMILES	AmpC inh no detg	AmpC inh detg	Pf growth 96h	HCV inhibitor	Pf growth 48h	AMA1-RON2 inh
CCOC(=O)CSc1nc2cc(C(=O)NCc3ccco3)ccc2c(=O)n1C1CCCCC1	-4%	2%	-2%	-4%	5.9µM*	4%
COc1ccc(OC)c(CNc2ncnc3c2nc2n3CCCC2)c1	.	17%	.	.	.	.
CCN(CC)S(=O)(=O)c1ccc(NC(=O)c2ccc3c(=O)n4c(nc3c2)CCCCC4)cc1	.	7%	.	.	.	.
COc1ccccc1CN(Cc1c(Cl)cccc1Cl)S(=O)(=O)c1ccc(Br)cc1	.	2%	.	.	.	.
CCO/C(C)=N/n1c2nc3ccccc3nc2c2c(=O)n(Cc3ccccc3Cl)c(C)nc21	26%	?	?	-15%	0.74µM*	-14%
C=CCn1c(SCC(=O)c2c(N)n(C3CC3)c(=O)[nH]c2=O)nnc1-c1ccccc1OC	-13%	-3%	12µM*	18%	?	-3%
Cc1cc(C)n(-c2nc(NCC3CCCO3)c3c4c(sc3n2)COC(C)(C)C4)n1 (centres undefined)	96%	-7%	2.3µM*	?	.	0%
COc1ccc(CNC(=O)COCc2cc(-c3cccs3)on2)cc1	.	18%	.	.	.	.
Nc1nonc1C(=O)N/N=C/c1ccncc1	-11%	4%	?	26%	21%	18%
CCCCn1c(CNC(=O)c2ccc(OC)cc2)nnc1SCC(=O)Nc1ccccc1	.	-15%	.	.	.	.
O=C(CN1C(=O)COc2ccccc21)NCCCN1CCN(Cc2ccccc2)CC1	0%	-3%	0.37µM*	0%	10%	-12%
COc1ccccc1NC(=O)CN1C(=O)C(c2ccc(F)cc2)=NC12CCCCC2	.	15%	.	.	.	.
Cc1cccc(COCC(Cc2ccccc2)N2CCN(C(=O)c3cccc(Cl)c3)CCC2=O)c1 (centres undefined)	111%	?	12µM*	?	?	1%
CCCNC(=O)c1c[nH]c2ccc(S(=O)(=O)N(C)c3ccc(OCC)cc3)cc2c1=O	-24%	-1%	2%	22µM*	12µM*	2%
CC(=O)c1ccc(NC2=NCCCS2)cc1	-20%	-11%	20%	-6%	76%	-3%
CCN1CCN(C(=O)c2cc(COc3ccc(F)cc3F)on2)[C@@H](C)C1=O	20%	-10%	-2%	11µM*	0%	-8%
COC(=O)C1=C(C)N(CCCC(=O)O)C(=O)NC1c1ccc([N+](=O)[O-])cc1 (centres undefined)	.	.	.	12%	.	-1%
COc1ccc2oc(C(=O)N(Cc3ccco3)Cc3cccs3)c(C)c2c1	32µM*	-19%	?	10%[8.37 µM]	?	-28%
O=C(NCCOC(=O)c1ccc(S(=O)(=O)N2CCOCC2)cc1)c1cccnc1	-14%	3%	2.3µM*	-17%	1%	-8%
